Measured values reported in PubChem BioAssay (Tox21).
Results filed as inconclusive are left out. Activity calls are given as the source filed them. Unless noted, calls come from the whole dose curve; as a rule, active = well fitted curve in the direction sought with a large enough effect in the repeat runs; inconclusive = weak or mixed curves; inactive = flat fitted curve, though single readings scatter.

Columns and labels:
[1] = qHTS assay to test for compound auto fluorescence at 535 nm (green) in HEK293 cells (AID 720680); conditions: green autofluorescence 485/535 nm; series mostly up to 91.3 µM
[2] = qHTS assay to test for compound auto fluorescence at 460 nm (blue) in HEK293 cell free culture (AID 720681); conditions: cell-free medium, autofluorescence 405/460 nm (blue); series mostly up to 91.3 µM
Procedure, shortened: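 Compounds were added to cell-free DMEM with 10% FBS and fluorescence read directly. The blue channel used 405 nm excitation and 460 nm emission, with triamterene as the reference fluorophore.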

[3] = qHTS assay to test for compound auto fluorescence at 535 nm (green) in HEK293 cell free culture (AID 720682); conditions: cell-free medium, green autofluorescence 485/535 nm; series mostly up to 91.3 µM
Procedure, shortened: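 Green-label autofluorescence (485 nm excitation, 535 nm emission) measured on compound added to cell-free culture medium (DMEM, 10% FBS). Output is expressed relative to fluorescein.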

[4] = qHTS assay to test for compound auto fluorescence at 590 nm (red) in HEK293 cell free culture (AID 720683); conditions: cell-free medium autofluorescence, Ex540/Em590 red; series mostly up to 91.3 µM
Procedure, shortened: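 Cell-free wells of DMEM with 10% FBS received compound, and intrinsic fluorescence was read at excitation/emission 540/590 nm. Values expressed as equivalence to Rose Bengal sodium.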

[5] = qHTS assay to test for compound auto fluorescence at 590 nm (red) in HepG2 cell free culture (AID 720684); conditions: cell-free medium autofluorescence, red 540/590 nm; series mostly up to 91.3 µM
Procedure, shortened: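 Rose Bengal sodium served as the reference for red signal. Test compounds were dispensed into serum-containing MEM (10% FBS) without cells, and plates were read at 540/590 nm.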

[6] = qHTS assay to test for compound auto fluorescence at 460 nm (blue) in HepG2 cell free culture (AID 720685); conditions: Cell-free culture medium, blue autofluorescence 405/460 nm; series mostly up to 91.3 µM
Procedure, shortened: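 Cell-free plates of MEM plus 10% FBS received 23 nL compound or DMSO vehicle; blue-channel (405/460 nm) intensity scored against triamterene as reference fluorophore.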

[7] = qHTS assay to test for compound auto fluorescence at 535 nm (green) in HepG2 cell free culture (AID 720686); conditions: Cell-free medium, green autofluorescence 485/535 nm; series mostly up to 91.3 µM
[8] = qHTS assay to test for compound auto fluorescence at 460 nm (blue) in HepG2 cells (AID 720687); conditions: autofluorescence 405/460 nm, 1 h; series mostly up to 91.3 µM
Procedure, shortened: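 HepG2 cells in MEM with 10% FBS, attached overnight at 37 C, were exposed to compound or DMSO for 1 hr at 37 C, 5% CO2. Blue fluorescence was read at 405/460 nm, with triamterene as reference fluorophore.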

[9] = biological target: Glucocorticoid receptor (Homo sapiens) (UniProt P04150); test: qHTS assay to identify small molecule agonists of the glucocorticoid receptor (GR) signaling pathway (AID 720691; active = well fitted activation curve with a large enough effect in the signal ratio in the repeat runs, not every such curve was filed as active; the % refers to the signal ratio); conditions: GR-bla HeLa, beta-lactamase reporter ratio, 18 h; activation: at 62.4 µM (top of the series) unless noted
Procedure, shortened: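 Steps: seed GR-bla HeLa cells, incubate 4 h at 37 C/5% CO2; pin-transfer DMSO-dissolved compounds; incubate 18 h at 37 C; add LiveBLAzer B/G FRET substrate; after 2 h at room temperature, measure fluorescence.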

[10] = biological target: Glucocorticoid receptor (Homo sapiens) (UniProt P04150); test: qHTS assay to identify small molecule antagonists of the glucocorticoid receptor (GR) signaling pathway (AID 720692; active = well fitted inhibition curve with a large enough effect in the signal ratio in the repeat runs, not every such curve was filed as active; the % refers to the signal ratio); conditions: GR-bla HeLa, beta-lactamase FRET ratio, dexamethasone-stimulated, 18 h; series mostly up to 58.5 µM
Procedure, shortened: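 Antagonism was scored as loss of dexamethasone-driven (5 nM final) reporter signal in HeLa cells bearing a glucocorticoid response element–beta-lactamase construct, after 18 h compound exposure at 37 C and 2 h FRET substrate loading.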

Measured: Potency

Glucocorticoid receptor (Homo sapiens), sequence (P04150 whole entry, looked up): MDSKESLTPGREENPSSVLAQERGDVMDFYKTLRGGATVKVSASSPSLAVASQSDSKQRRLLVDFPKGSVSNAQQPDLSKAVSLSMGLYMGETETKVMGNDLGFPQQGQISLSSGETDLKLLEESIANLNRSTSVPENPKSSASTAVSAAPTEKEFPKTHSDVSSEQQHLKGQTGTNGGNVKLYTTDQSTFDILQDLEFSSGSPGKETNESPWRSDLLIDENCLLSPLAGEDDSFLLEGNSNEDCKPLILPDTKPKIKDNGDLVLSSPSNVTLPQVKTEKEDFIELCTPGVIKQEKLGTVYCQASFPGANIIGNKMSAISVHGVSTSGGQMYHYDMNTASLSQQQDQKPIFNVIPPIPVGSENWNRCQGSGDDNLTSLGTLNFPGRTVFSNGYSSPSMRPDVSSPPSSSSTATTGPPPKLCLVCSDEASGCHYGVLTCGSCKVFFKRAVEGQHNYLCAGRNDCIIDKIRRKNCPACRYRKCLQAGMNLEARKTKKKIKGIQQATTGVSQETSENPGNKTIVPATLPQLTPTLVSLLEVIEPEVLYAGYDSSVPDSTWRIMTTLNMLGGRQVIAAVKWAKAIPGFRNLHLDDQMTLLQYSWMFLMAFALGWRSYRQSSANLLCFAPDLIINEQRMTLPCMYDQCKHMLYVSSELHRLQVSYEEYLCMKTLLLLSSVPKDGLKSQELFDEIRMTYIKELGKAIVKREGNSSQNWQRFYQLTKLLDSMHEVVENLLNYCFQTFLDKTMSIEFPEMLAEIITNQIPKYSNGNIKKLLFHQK

CC(C)Cc1ccccc1
inactive: all assays above

OCC#CCO
inactive: all assays above

CCOC(=O)/C=C\C(=O)OCC
inactive: all assays above

O=C1N=C(O)CN1/N=C/c1ccc(-c2ccc([N+](=O)[O-])cc2)o1
inactive: all assays above

CC(=O)Nc1ccc(C(=O)O)cc1
inactive: all assays above

CCc1ccccc1O
inactive: all assays above

C=C(C)C(=O)OCCCCCC
inactive: all assays above

C=C1C2CCC(C2)C1(C)C (configuration not stated)
inactive: all assays above

CC(C)(C)C1CCC(O)CC1 (configuration not stated)
inactive: all assays above

Cc1cc(=O)[nH]c(C(C)C)n1
inactive: all assays above

NS(=O)(=O)c1cc2c(cc1Cl)NC=NS2(=O)=O
not listed: [3] | [9] | [10]
inactive: all other assays above

Cc1ccc(N)c(S(=O)(=O)O)c1
inactive: all assays above

CC1=C(CC(=O)O)c2cc(F)ccc2/C1=C\c1ccc(S(C)=O)cc1 (configuration not stated)
inactive: all assays above

CS(=O)(=O)c1ccc([C@@H](O)[C@@H](CO)NC(=O)C(Cl)Cl)cc1
inactive: all assays above

CCCCC(CC)COC(C)=O (configuration not stated)
inactive: all assays above
